Where a chain is given by its changes, count along the chain named.

The text below walks through data of article PMC11006913.

Holding throughout (assay): PBM; 200 nM protein, PBS
What all share (conditions): dsDNA, one strand shown

Experiment [1] addresses ALX1 (Homo sapiens, UniProt Q15699 118-204, L144V).
Experiment [2] has as its target ALX1 (Homo sapiens, UniProt Q15699 118-204, L144R).
Experiment [3] addresses ALX1 (Homo sapiens, UniProt Q15699 118-204).
The target of experiment [4] is ALX3 (Homo sapiens, UniProt O95076 139-225, N203Q).
ALX3 (Homo sapiens, UniProt O95076 139-225, N203Q), sequence (O95076 139-225 N203Q): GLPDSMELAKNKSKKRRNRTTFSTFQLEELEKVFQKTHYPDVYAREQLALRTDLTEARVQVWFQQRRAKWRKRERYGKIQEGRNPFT
The target of experiment [5] is ALX3 (Homo sapiens, UniProt O95076 139-225).
ALX3 (Homo sapiens, UniProt O95076 139-225), sequence (O95076 139-225): as the sequence (O95076 139-225 N203Q) above, with Q65N counted along it
In experiment [6] the target is PROP1 (Homo sapiens, UniProt O75360 56-141).
PROP1 (Homo sapiens, UniProt O75360 56-141), sequence (O75360 56-141): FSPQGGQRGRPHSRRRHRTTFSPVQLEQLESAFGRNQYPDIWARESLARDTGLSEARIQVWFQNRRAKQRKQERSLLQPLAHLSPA
Experiment [7] concerns the target PROP1 (Homo sapiens, UniProt O75360 56-141, R99H).
Experiment [8] has as its target ALX3 (Homo sapiens, UniProt O95076 139-225, L168Q).
In experiment [9] the target is ALX3 (Homo sapiens, UniProt O95076 139-225, L168V).
ALX3 (Homo sapiens, UniProt O95076 139-225, L168V), sequence (O95076 139-225 L168V): as the sequence (O95076 139-225 N203Q) above, with L30V, Q65N counted along it
The target in experiment [10] is PROP1 (Homo sapiens, UniProt O75360 56-141, F88S).
PROP1 (Homo sapiens, UniProt O75360 56-141, F88S), sequence (O75360 56-141 F88S): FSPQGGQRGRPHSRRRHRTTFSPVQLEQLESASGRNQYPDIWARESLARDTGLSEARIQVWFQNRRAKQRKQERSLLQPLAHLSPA
Experiment [11] deals with ALX3 (Homo sapiens, UniProt O95076 139-225, N203S).
ALX3 (Homo sapiens, UniProt O95076 139-225, N203S), sequence (O95076 139-225 N203S): as the sequence (O95076 139-225 N203Q) above, with Q65S counted along it
Experiment [12] deals with HOXD13 (Homo sapiens, UniProt P35453 263-343, T313R).
HOXD13 (Homo sapiens, UniProt P35453 263-343, T313R), sequence (P35453 263-343 T313R): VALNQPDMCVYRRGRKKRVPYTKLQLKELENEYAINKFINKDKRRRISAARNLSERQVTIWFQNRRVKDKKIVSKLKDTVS
Experiment [13] concerns the target HOXD13 (Homo sapiens, UniProt P35453 263-343).
Experiment [14] addresses HOXD13 (Homo sapiens, UniProt P35453 263-343, T313A).
Experiment [15] has as its target HOXC9 (Homo sapiens, UniProt P31274 178-260, R222W).
In experiment [16] the target is T1, NKX2-6 (Homo sapiens, UniProt A6NCS4 118-204).
T1 sequence: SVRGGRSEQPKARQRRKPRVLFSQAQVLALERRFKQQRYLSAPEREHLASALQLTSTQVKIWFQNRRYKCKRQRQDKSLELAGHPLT

The target of experiment [17] is T2, NKX2-6 (Homo sapiens, UniProt A6NCS4 118-204, F151L).
T2 sequence: T1 sequence with F34L

In experiment [18] the target is T3, PAX4 (Homo sapiens, UniProt O43316 9-242, F177V).
T3 sequence: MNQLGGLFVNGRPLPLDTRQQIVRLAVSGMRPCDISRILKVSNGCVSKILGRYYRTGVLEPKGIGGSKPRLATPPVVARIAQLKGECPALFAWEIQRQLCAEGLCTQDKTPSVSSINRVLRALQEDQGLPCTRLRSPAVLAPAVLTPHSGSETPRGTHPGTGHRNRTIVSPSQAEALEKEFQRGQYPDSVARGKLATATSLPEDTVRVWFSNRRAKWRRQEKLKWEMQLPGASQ

ALX1 (Homo sapiens, UniProt Q15699 118-204, L144R), sequence (Q15699 118-204 L144R): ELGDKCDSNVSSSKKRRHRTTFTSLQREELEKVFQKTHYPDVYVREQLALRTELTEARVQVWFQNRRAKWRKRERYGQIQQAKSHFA
ALX1 (Homo sapiens, UniProt Q15699 118-204), sequence (Q15699 118-204): as the sequence (Q15699 118-204 L144R) above, with R27L counted along it
ALX1 (Homo sapiens, UniProt Q15699 118-204, L144V), sequence (Q15699 118-204 L144V): as the sequence (Q15699 118-204 L144R) above, with R27V counted along it
ALX3 (Homo sapiens, UniProt O95076 139-225, L168Q), sequence (O95076 139-225 L168Q): as the sequence (O95076 139-225 N203Q) above, with L30Q, Q65N counted along it
PROP1 (Homo sapiens, UniProt O75360 56-141, R99H), sequence (O75360 56-141 R99H): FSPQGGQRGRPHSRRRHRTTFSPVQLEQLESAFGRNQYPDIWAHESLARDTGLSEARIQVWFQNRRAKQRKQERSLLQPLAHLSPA
HOXC9, sequence (P31274 178-260 R222W): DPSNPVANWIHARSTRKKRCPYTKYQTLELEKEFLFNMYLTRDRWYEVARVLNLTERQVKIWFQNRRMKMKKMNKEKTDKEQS
HOXD13 (Homo sapiens, UniProt P35453 263-343, T313A), sequence (P35453 263-343 T313A): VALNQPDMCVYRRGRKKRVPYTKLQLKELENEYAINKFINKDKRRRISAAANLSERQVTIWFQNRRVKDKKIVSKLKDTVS
HOXD13 (Homo sapiens, UniProt P35453 263-343), sequence (P35453 263-343): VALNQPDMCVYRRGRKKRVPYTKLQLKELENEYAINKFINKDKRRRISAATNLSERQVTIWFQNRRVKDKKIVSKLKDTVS

Take AATTGGTC: the binding signal is 9.84 upbm affinity estimate (log intensity, higher = more binding, comparable within an allelic series) in experiment [1]; 9.58 upbm affinity estimate (log intensity, higher = more binding, comparable within an allelic series) in [2]; 10.2 upbm affinity estimate (log intensity, higher = more binding, comparable within an allelic series) in experiment [3].
As to CTGGAACC, the binding signal is 6.21 upbm affinity estimate (log intensity, higher = more binding, comparable within an allelic series) in experiment [1]; 6.18 upbm affinity estimate (log intensity, higher = more binding, comparable within an allelic series) in experiment [2]; 6.07 upbm affinity estimate (log intensity, higher = more binding, comparable within an allelic series) in [3].
Take CGACAGGC: the binding signal in [1] is 6.36 upbm affinity estimate (log intensity, higher = more binding, comparable within an allelic series); in experiment [2], 6.36 upbm affinity estimate (log intensity, higher = more binding, comparable within an allelic series); in [3], 6.15 upbm affinity estimate (log intensity, higher = more binding, comparable within an allelic series).
Consider CGACGGCG, for which the binding signal was 6.62 upbm affinity estimate (log intensity, higher = more binding, comparable within an allelic series) in [1]; 6.71 upbm affinity estimate (log intensity, higher = more binding, comparable within an allelic series) in [2]; 6.56 upbm affinity estimate (log intensity, higher = more binding, comparable within an allelic series) in [3].
Take GTAGGTAA: the binding signal was 8.26 upbm affinity estimate (log intensity, higher = more binding, comparable within an allelic series) in experiment [1] and 8.54 upbm affinity estimate (log intensity, higher = more binding, comparable within an allelic series) in experiment [3].
Regarding AGTTAGCC, the binding signal was 7.87 upbm affinity estimate (log intensity, higher = more binding, comparable within an allelic series) in experiment [1]; 7.7 upbm affinity estimate (log intensity, higher = more binding, comparable within an allelic series) in experiment [2]; 8.29 upbm affinity estimate (log intensity, higher = more binding, comparable within an allelic series) in [3].
In the case of ACATAATA, the binding signal in [1] was 9.56 upbm affinity estimate (log intensity, higher = more binding, comparable within an allelic series); in experiment [2] it was 9.39 upbm affinity estimate (log intensity, higher = more binding, comparable within an allelic series); in experiment [3] it was 9.89 upbm affinity estimate (log intensity, higher = more binding, comparable within an allelic series).
On to AGCAATAT, for which the binding signal in [1] is 8.17 upbm affinity estimate (log intensity, higher = more binding, comparable within an allelic series); in experiment [2], 8.11 upbm affinity estimate (log intensity, higher = more binding, comparable within an allelic series); in experiment [3], 8.09 upbm affinity estimate (log intensity, higher = more binding, comparable within an allelic series).
As for AACTAAGT, the binding signal is 8.49 upbm affinity estimate (log intensity, higher = more binding, comparable within an allelic series) in experiment [1] and 8.92 upbm affinity estimate (log intensity, higher = more binding, comparable within an allelic series) in [3].
For the sequence ACCCCCGC, the binding signal in experiment [4] is 7.74 upbm affinity estimate (log intensity, higher = more binding, comparable within an allelic series); in experiment [5], 7.66 upbm affinity estimate (log intensity, higher = more binding, comparable within an allelic series); in experiment [6], 6.56 upbm affinity estimate (log intensity, higher = more binding, comparable within an allelic series); in experiment [7], 6.52 upbm affinity estimate (log intensity, higher = more binding, comparable within an allelic series); in experiment [8], 7.66 upbm affinity estimate (log intensity, higher = more binding, comparable within an allelic series); in experiment [9], 7.68 upbm affinity estimate (log intensity, higher = more binding, comparable within an allelic series). In addition, the binding signal is 6.34 upbm affinity estimate (log intensity, higher = more binding, comparable within an allelic series) in experiment [10] and 7.73 upbm affinity estimate (log intensity, higher = more binding, comparable within an allelic series) in experiment [11].
As to TATTAAAA, the binding signal in [4] is 8.56 upbm affinity estimate (log intensity, higher = more binding, comparable within an allelic series); in experiment [12], 10.8 upbm affinity estimate (log intensity, higher = more binding, comparable within an allelic series); in [13] it was 11.8 upbm affinity estimate (log intensity, higher = more binding, comparable within an allelic series); in experiment [14], 11.8 upbm affinity estimate (log intensity, higher = more binding, comparable within an allelic series); in experiment [15], 11.1 upbm affinity estimate (log intensity, higher = more binding, comparable within an allelic series).
As for CCCCCCAA, the binding signal is 7.79 upbm affinity estimate (log intensity, higher = more binding, comparable within an allelic series) in experiment [4]; 7.79 upbm affinity estimate (log intensity, higher = more binding, comparable within an allelic series) in [5]; 7.64 upbm affinity estimate (log intensity, higher = more binding, comparable within an allelic series) in [8]; 7.7 upbm affinity estimate (log intensity, higher = more binding, comparable within an allelic series) in experiment [9]; 7.81 upbm affinity estimate (log intensity, higher = more binding, comparable within an allelic series) in experiment [11].
With AATTGTCC, the binding signal in experiment [4] was 8.15 upbm affinity estimate (log intensity, higher = more binding, comparable within an allelic series); in experiment [16], 11.4 upbm affinity estimate (log intensity, higher = more binding, comparable within an allelic series); in [5], 10.1 upbm affinity estimate (log intensity, higher = more binding, comparable within an allelic series); in experiment [17], 9.84 upbm affinity estimate (log intensity, higher = more binding, comparable within an allelic series); in experiment [11], 8.23 upbm affinity estimate (log intensity, higher = more binding, comparable within an allelic series).
As to AATATTAT, the binding signal in experiment [4] was 8.61 upbm affinity estimate (log intensity, higher = more binding, comparable within an allelic series); in experiment [18], 10.7 upbm affinity estimate (log intensity, higher = more binding, comparable within an allelic series); in experiment [11] it was 8.71 upbm affinity estimate (log intensity, higher = more binding, comparable within an allelic series).
In the case of CTTAATTC, the binding signal was 8.32 upbm affinity estimate (log intensity, higher = more binding, comparable within an allelic series) in [4]; 11.7 upbm affinity estimate (log intensity, higher = more binding, comparable within an allelic series) in experiment [5]; 9.59 upbm affinity estimate (log intensity, higher = more binding, comparable within an allelic series) in experiment [8]; 9.14 upbm affinity estimate (log intensity, higher = more binding, comparable within an allelic series) in experiment [9]; 8.4 upbm affinity estimate (log intensity, higher = more binding, comparable within an allelic series) in [11].
